B1: PhoQ; a variant is named by its letters at X, in order, P23837 (parent)
chain: MKKLLRLFFPLSLRVRFLLATAAVVLVLSLAYGMVALIGYSVSFDKTTFRLLRGESNLFYTLAKWENNKLHVELPENIDKQSPTMTLIYDENGQLLWAQRDVPWLMKMIQPDWLKSNGFHEIEADVNDTSLLLSGDHSIQQQLQEVREDDDDAEMTHSVAVNVYPATSRMPKLTIVVVDTIPVELKSSYMVWSWFIYVLSANLLLVIPLLWVAAWWSLRPIEALAKEVRELEEHNRELLNPATTRELTSLVRNLNRLLKSERERYDKYRTTLTDLTHSLKTPLXXLQXXLRSLRSEKMSVSDAEPVMLEQISRISQQIGYYLHRASMRGGTLLSRELHPVAPLLDNLTSALNKVYQRKGVNISLDISPEISFVGEQNDFVEVMGNVLDNACKYCLEFVEISARQTDEHLYIVVEDDGPGIPLSKREVIFDRGQRVDTLRPGQGVGLAVAREITEQYEGKIVAGESMLGGARMEVIFGRQHSAPKDE

Whole data set: some 140,000 sequences, median “enrichment ratio after two sorts for PhoP signalling” near 0, cut for the highest 2% near 11. The full list was thinned out, with the highest values kept by preference.

In the experiment the parent is B1. The experiment in a line: enrichment ratio after two sorts for PhoP signalling (ratio (wild type AVST 3.29)); higher = more functional. Particulars: with PhoP (E. coli).
Turning to SCGR, the enrichment ratio was not above 0.25.

For the variant GTVR, the enrichment ratio is not above 0.25. As for SFSS, the figure is not above 0.25; as for VDHN, not above 0.25. Turning to ILLE, the enrichment ratio is not above 0.25. As for DHMC, the figure is not above 0.25.

As to FYNT, the enrichment ratio was not above 0.25. As for ANLF, the figure is 10.7; as for KIQT, not above 0.25; as for ISLD, not above 0.25. As for ETRK, the figure is not above 0.25; as for TGAM, 13; as for SRAM, not above 0.25. As for THAM, the figure is 18.6; as for QGAM, 13.

In the case of NHAM, the enrichment ratio is not above 0.25. On to SHAM, for which the enrichment ratio amounted to 8.88. As for FFAM, the figure is not above 0.25; as for NGAM, not above 0.25; as for TRAM, 15.1. As for RGAM, the figure is not above 0.25; as for QGWM, 9.7. As for VRAM, the figure is not above 0.25; as for EKVL, not above 0.25. With YQEF, the enrichment ratio is not above 0.25. As for KAPT, the figure is not above 0.25; as for IGGQ, not above 0.25. As for GGAM, the figure is 18.2; as for KDAM, not above 0.25. As for TDAM, the figure is 17.8. Regarding LTAM, the enrichment ratio was not above 0.25. In the case of TFGM, the enrichment ratio worked out at 1.64. As for TFAM, the figure is 18.6; as for NIAM, not above 0.25. As for YHAM, the figure is not above 0.25; as for TFTM, 3.86. As for LYIW, the figure is not above 0.25.

On to VRDS, for which the enrichment ratio was not above 0.25. As for AKMD, the figure is not above 0.25; as for TKMI, 38.2; as for AKMI, 12.8.

As for TDFA, the enrichment ratio is not above 0.25.

With ADMI, the enrichment ratio was determined as 12.7. As to TDMI, the enrichment ratio is 27.6. As to ADFA, the enrichment ratio was not above 0.25. As for TKMG, the figure is 7.64; as for AIMI, 5.72.

With PTMI, the enrichment ratio is not above 0.25. As for AYMI, the figure is 0.272; as for LTMI, 0.673; as for LVPL, not above 0.25. As for PNNY, the figure is not above 0.25; as for WLFH, not above 0.25; as for PLHT, not above 0.25.

For QAAQ, the enrichment ratio was not above 0.25. As for EGTK, the figure is not above 0.25. As for APAS, the figure is not above 0.25. As for ALRD, the enrichment ratio is not above 0.25. As for ALMG, the figure is 6.08; as for ATYI, not above 0.25. Consider ATMI, for which the enrichment ratio is 19.9.

Turning to ATPA, the enrichment ratio was not above 0.25. Regarding KDMK, the enrichment ratio is not above 0.25. For ALMI, the enrichment ratio is 17.6. As for ALMD, the figure is not above 0.25; as for LTMK, not above 0.25.

With TDMK, the enrichment ratio amounted to 11.7. As for NVRS, the figure is not above 0.25. As for HGKV, the figure is not above 0.25.

With KGKP, the enrichment ratio was not above 0.25. As for NFLN, the figure is 0.688; as for AFWR, not above 0.25; as for ASHK, not above 0.25.

For the variant ASLV, the enrichment ratio is 18.7. As for KSLF, the figure is not above 0.25.

ASNS: the enrichment ratio was not above 0.25. As for ASLM, the figure is 15.3; as for VRLC, not above 0.25; as for ASLF, 12.2. As for ASFM, the figure is 6.83; as for ADLV, 8.2; as for ASTS, 9.85. For the variant NSLF, the enrichment ratio is not above 0.25. As for ASLC, the figure is 16.7; as for NIYP, not above 0.25; as for LAFW, not above 0.25. As for YYWT, the figure is not above 0.25. As for ASTQ, the figure is 3.55.

With ASWI, the enrichment ratio was 2.59. For ASLS, the enrichment ratio came out at 10.2. As for ASLK, the figure is 8.78; as for ASTI, 13.9; as for ASDK, not above 0.25. With ASTK, the enrichment ratio was not above 0.25. ASLA: the enrichment ratio came to 14.6. In the case of ASLI, the enrichment ratio amounted to 12.7. As for VRLL, the figure is not above 0.25; as for ASLL, 19.9; as for FNCT, not above 0.25. As for VWPK, the figure is not above 0.25. As for EMQV, the figure is not above 0.25; as for RTWK, not above 0.25; as for KHEA, not above 0.25. As to EWFR, the enrichment ratio is not above 0.25.

On to ASNY, for which the enrichment ratio is not above 0.25.

On to ASLY, for which the enrichment ratio amounted to 13.9.

Consider ASNT, for which the enrichment ratio was not above 0.25. As for KSLY, the figure is not above 0.25. As for KSMT, the figure is not above 0.25; as for ASFT, 1.36; as for ASLT, 11.9.

In the case of ASMT, the enrichment ratio came out at 12.

KHPW: the enrichment ratio is not above 0.25.

Consider MQFI, for which the enrichment ratio came out at 0.491. On to WDYP, for which the enrichment ratio was not above 0.25.

As for ATVW, the enrichment ratio is 3.56.

For the variant WCCW, the enrichment ratio was not above 0.25. As for MCYN, the figure is 11.3; as for MCYM, 14.1; as for KCYN, not above 0.25. On to MLYN, for which the enrichment ratio turned out to be 1.73. As for MLYM, the figure is 8.36; as for KCYM, not above 0.25.

Take QGPI: the enrichment ratio is not above 0.25.

Consider VQSP, for which the enrichment ratio is not above 0.25. As for FRQT, the figure is not above 0.25; as for YETN, not above 0.25.

On to ACSM, for which the enrichment ratio is 13.2. As for ACSF, the figure is 13.3; as for ACGR, not above 0.25. Regarding ACSK, the enrichment ratio came to 4.64. As for GKCK, the figure is not above 0.25; as for TDGP, not above 0.25.

As for RGGM, the enrichment ratio was not above 0.25. As for NMRS, the figure is not above 0.25; as for NMSA, not above 0.25; as for HPHS, not above 0.25. As for PTQE, the figure is not above 0.25. As for GGQE, the figure is not above 0.25; as for RNQE, not above 0.25. In the case of YTQE, the enrichment ratio was not above 0.25. As for KMQE, the figure is not above 0.25; as for TIQE, 15.1; as for AIQE, not above 0.25. Regarding TQQE, the enrichment ratio is 44.9. As for TIQC, the figure is 0.791; as for LAQE, not above 0.25.

Take TGQE: the enrichment ratio worked out at 24.5.

TKQE: the enrichment ratio is 16.5.

In the case of YCTL, the enrichment ratio worked out at 0.295. Consider YAID, for which the enrichment ratio was not above 0.25. As for WAIW, the figure is not above 0.25. As for TIAS, the figure is 11.1.

Values taken from a collection of fitness landscapes (doi:10.1126/science.1257360).
